Source: PubChem BioAssay
NR5A2 inv ag = suppresses constitutive activity of human LRH-1. O00482. HEK293T StAR-luciferase reporter, LRH-1 transfected, 24 h. inhibition, % at 3.6 µM. hit rate 0.13% among 360,000. AID 602396;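 active = inhibition above the mean inhibition of all tested compounds plus 3 SD, cut at about 73% in these data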
NR2F2 inh = blocks human COUP-TFII nuclear receptor; HEK293T NGFI-A luciferase reporter, luminescence; inhibition, % at 8.6 µM; hit rate 0.7% among 370,000; AID 686940;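 active = inhibition above a per-plate cutoff, mean inhibition of test wells between control levels plus 3 SD, cut at about 38% in these data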;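 also: cells cotransfected with COUP-TFII expression vector driving the NGFI-A reporter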
SRC1 inh = human NCOA1 inhibition; Q15788; HEK293 GAL4-SRC1 luciferase reporter, luminescence; inhibition, % at 3.6 µM; hit rate 0.12% among 360,000; AID 588354;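 active = inhibition above the campaign mean plus 3 SD, with each screening campaign given its own cutoff, cut at about 60% in these data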
SRC2 inh = human SRC2 (NCOA2) inhibition. HEK293 GAL4-SRC2 luciferase reporter, luminescence. inhibition, % at 9 µM. hit rate 0.17% among 370,000. AID 651957;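 active = inhibition above the mean inhibition of all tested compounds plus 3 SD, set per campaign, cut at about 52% in these data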
SRC3 inh = inhibitors of human steroid receptor coactivator 3 (SRC3). Q9Y6Q9. HEK293 GAL4-SRC3 luciferase reporter, luminescence. inhibition, % at 3.6 µM. hit rate 0.17% among 360,000. AID 588352;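 active = inhibition above a per-campaign cutoff, the mean of all compounds plus 3 SD, cut at about 60% in these data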;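 also: higher means less SRC3-driven luciferase light from the GAL4 reporter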
Gli-Sufu block = blocks Gli-Sufu signaling in a luciferase reporter. AID 588413. inhibition, % at 5 µM. Sufu-KO-LIGHT fibroblasts, Gli luciferase reporter luminescence. hit rate 0.74% among 340,000;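 active = inhibition above about 55%, limit read from the data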
Each line names hits and unclear results; the compound was inactive in the other large screens. Only some compounds are listed: those with a hit (about 1.3% of all), similar ones and a draw of the others.

CCn1nc(/C=C/c2ccccc2)nc2c(=O)n(C)c(=O)nc1-2	Gli-Sufu block 91.2
CCCc1nc2ccc(Br)cc2c(=O)n1-c1ccc([N+](=O)[O-])c(C(F)(F)F)c1	SRC3 inh 63.6
O=Cc1cn(Cc2cccc([N+](=O)[O-])c2)c2ccccc12	NR5A2 inv ag 80.5
Cc1[nH]nc2ccc(-c3cncc(OC[C@@H](N)Cc4c[nH]c5ccccc45)c3)cc12	NR5A2 inv ag 99.4, SRC1 inh 93.5, SRC3 inh 93.7, Gli-Sufu block 93.4 (no result: NR2F2 inh, SRC2 inh)
N#Cc1ccc2nc(-c3ccc(CN4CCC(n5c(=O)[nH]c6cc(Cl)ccc65)CC4)cc3)c(-c3ccccc3)nc2c1	none (no result: NR5A2 inv ag, SRC1 inh, SRC3 inh, Gli-Sufu block)
O=C(c1ccccc1)N1Cc2cc(Br)ccc2-n2nncc2C1	none (no result: NR5A2 inv ag, SRC1 inh, SRC3 inh, Gli-Sufu block)
Cc1cccc(Cn2cc(C=O)c3ccccc32)c1	none
Cc1cccc(C)c1-n1nnnc1C(CCc1ccccc1)N1CCC(n2c(=O)[nH]c3ccccc32)CC1 (configuration not stated)	SRC3 inh 84.2 (no result: Gli-Sufu block)
CCn1c(NN=O)nc2ccccc21	Gli-Sufu block 70.1
CN1CC[C@@H]2CN[C@H](c3ccccc3Br)C[C@@H]21	none (no result: NR5A2 inv ag, SRC1 inh, SRC3 inh, Gli-Sufu block)
COc1ccc2c(c1)[nH]c1c(C)nccc12	SRC1 inh 71.1, SRC3 inh 72.6
CO[C@H]([C@H](C)/C=C/N(C)C=O)[C@@H](C)C(=O)CC[C@H](C)[C@H](O)[C@H](C)[C@H]1OC(=O)/C=C/C(C)=C/[C@H](O)[C@H](OC)C[C@@H]2C=CC[C@@H](C[C@H](OC)[C@@H](CO)[C@@H](OC)C[C@@H](OC)[C@@H]1C)O2	none (no result: NR5A2 inv ag, SRC1 inh, SRC2 inh, SRC3 inh, Gli-Sufu block)
CCC12CCN(CC3(O)CC3)C(Cc3ccc(O)cc31)C2(C)C (configuration not stated)	none (no result: NR5A2 inv ag, SRC1 inh, SRC3 inh, Gli-Sufu block)
C[C@]12CCC3C(CC[C@H]4C[C@@H](O)CC[C@]34C)[C@H]1C=CC2=O (some centres not stated)	none
O=C(CN1C(=O)[C@@H](Cc2ccccc2)N=C(c2ccccc2)c2ccccc21)NC1CCCCC1	none (no result: NR5A2 inv ag, SRC1 inh, SRC3 inh, Gli-Sufu block)
CCn1c(P(C)(=O)O)nc2ccccc21	none
COC(=O)C(Cc1ccc(N(CCCl)CCCl)cc1)N=Cc1ccccc1O (configuration not stated)	Gli-Sufu block 63.8
CCn1nc(-c2cccs2)nc2c(=O)n(C)c(=O)nc1-2	none (no result: NR2F2 inh, SRC2 inh, Gli-Sufu block)
COC1=C(C)C(=O)C2=C(C1=O)C(CO)N1C(C#N)C3CC4C(C1C2N1CCOC41)N3C (configuration not stated)	SRC1 inh 75.5, SRC2 inh 56.1, SRC3 inh 83.0
NC(Cc1ccccc1)[P+](=O)O (configuration not stated)	none (no result: NR5A2 inv ag, SRC1 inh, SRC3 inh, Gli-Sufu block)
C=C(C=O)CC1CC(O)[C@]2(C)OC3CC4OC5C[C@]6(C)O[C@]7(C)CCC8OC9C[C@]%10(C)OC%11C(C)=CC(=O)OC%11CC%10OC9C[C@@H](C)C8OC7CC6O[C@]5(C)CC5OC5C4OC3CC2O1 (some centres not stated)	Gli-Sufu block 74.9 (no result: NR2F2 inh, SRC2 inh)
O=C(O)c1cc2ccccc2n1C1CCN(Cc2ccccc2)CC1	none (no result: NR5A2 inv ag, SRC1 inh, SRC3 inh, Gli-Sufu block)
Cc1nccc2c1[nH]c1ccc(Br)cc12	none
CCC(NC(=O)OCc1ccccc1)P(=O)(Oc1ccccc1)Oc1ccccc1 (configuration not stated)	none (no result: NR5A2 inv ag, SRC1 inh, SRC3 inh, Gli-Sufu block)
C=C1[C@@H](C)C2[C@H](Cc3ccccc3)NC(=O)[C@]23[C@H](OC(C)=O)/C=C/[C@@](C)(O)C(=O)[C@@H](C)C/C=C/[C@H]3[C@@H]1O (some centres not stated)	none (no result: NR5A2 inv ag, SRC1 inh, SRC3 inh, Gli-Sufu block)
CC(C)C(NC(=O)OCc1ccccc1)P(=O)(Oc1ccccc1)Oc1ccccc1 (configuration not stated)	none (no result: NR5A2 inv ag, SRC1 inh, SRC3 inh, Gli-Sufu block)
COc1cccc(OC)c1C1=NCC(=O)Nc2c1oc1ccc(Br)cc21	Gli-Sufu block 57.1
Cc1c(P(=S)(c2ccccc2)c2ccccc2)c2ccccc2n1C	none (no result: NR5A2 inv ag, SRC1 inh, SRC2 inh, SRC3 inh, Gli-Sufu block)
CC(=O)OC(C)(C)/C=C/C(=O)[C@](C)(O)[C@H]1[C@H](O)C[C@@]2(C)[C@@H]3CC=C4[C@H](C[C@H](O)C(=O)C4(C)C)[C@]3(C)C(=O)C[C@]12C	Gli-Sufu block 87.7 (no result: NR2F2 inh, SRC2 inh)
N=c1c2c(n(Cc3ccc(Cl)cc3Cl)c3c1CCC3)CCCC2	NR5A2 inv ag 81.9 (no result: NR2F2 inh, SRC2 inh)
c1ccc2c(c1)-c1cccc3cccc-2c13	none
CC[C@H](C)[C@@H]1OC(=O)[C@H](C(C)C)N(C)C(=O)[C@H](C(C)C)NC(=O)[C@@H](C)[C@@H](CCCC#CBr)OC(=O)[C@H](C(C)C)N(C)C(=O)C2CCCN2C1=O (some centres not stated)	none (no result: NR5A2 inv ag, SRC1 inh, SRC2 inh, SRC3 inh, Gli-Sufu block)
CC(=NNC(=S)N1CC2CCC(CC2)C1)c1nccs1	Gli-Sufu block 91.1
COC(=O)C1C(c2ccc(C)cc2)CC2CCC1N2C (configuration not stated)	none (no result: NR5A2 inv ag, SRC1 inh, SRC3 inh, Gli-Sufu block)
c1ccc2c(c1)[IH]c1ccccc1-2	NR2F2 inh 59.2, Gli-Sufu block 85.9
CC(=O)OC(C)(C)/C=C/C(=O)C(C)(O)C1C(O)CC2(C)C3CC=C4C(CC(O)C(=O)C4(C)C)C3(C)C(=O)CC12C (configuration not stated)	SRC2 inh 61.7, Gli-Sufu block 86.8
N#CC(C#N)=NNc1ccc(-n2ccc(C(F)(F)F)n2)cc1	Gli-Sufu block 76.2
O=C(NCCN1CCC2(CC1)C(=O)NCN2c1ccccc1)c1ccc(OC(F)(F)F)cc1	none (no result: NR5A2 inv ag, SRC1 inh, SRC3 inh, Gli-Sufu block)
CC(C)[C@H]1C(=O)O[C@H](C(C)C)C(=O)N(C)[C@@H](C(C)C)C(=O)O[C@H](C(C)C)C(=O)N(C)[C@@H](C(C)C)C(=O)O[C@H](C(C)C)C(=O)N1C	SRC3 inh 70.0, Gli-Sufu block 83.8 (no result: NR2F2 inh, SRC2 inh)
Cc1sc2ccccc2c1CC1=NCCN1	Gli-Sufu block 61.4
CC[n+]1c(/C=C/N(C)c2ccccc2)sc2ccc(Cl)cc21	Gli-Sufu block 85.0
C[C@@]12CC[C@@H](c3cc4c(cc3C1)OCO4)N2c1ccccc1	none (no result: SRC1 inh, SRC3 inh, Gli-Sufu block)
O=C(NCCN1CCC2(CC1)C(=O)NCN2c1ccccc1)c1ccccc1F	none (no result: NR5A2 inv ag, SRC1 inh, SRC3 inh, Gli-Sufu block)
CN=C1CN=C(c2ccc[nH]2)c2cc(Cl)ccc2N1	none (no result: NR5A2 inv ag, SRC1 inh, SRC2 inh, SRC3 inh, Gli-Sufu block)
C[CH2][Hg][S]c1ccccc1C(=O)O	Gli-Sufu block 76.2
CCN1/C(=C\C=C\C2=[N+](CC)c3ccccc3C2(C)C)C(C)(C)c2ccccc21	NR5A2 inv ag 90.6, SRC1 inh 75.2, SRC3 inh 80.9, Gli-Sufu block 94.0 (no result: NR2F2 inh, SRC2 inh)
O=C1CN=C(c2ccc[nH]2)c2cc(Cl)ccc2N1	SRC2 inh 53.0
CC(O)C1C=CC=CC(=O)OC2CC3OC4C5OC5(C)CCC4(COC(=O)C4OC4(C)C(O)CO1)C2(C)C31CO1 (configuration not stated)	NR5A2 inv ag 98.8, NR2F2 inh 91.0, SRC1 inh 95.4, SRC2 inh 74.3, SRC3 inh 94.0, Gli-Sufu block 86.3
CC(=O)OC(C)(C)/C=C/C(=O)C(C)(O)C1[C@H](O)C[C@@]2(C)C3CC=C4C(CC[C@@H](O)C4(C)C)[C@]3(CO)C(=O)C[C@]12C (some centres not stated)	Gli-Sufu block 80.4
N=c1c2c(-c3ccccc3)c(-c3ccccc3)n(Cc3ccccc3)c2ncn1C1CCC(O)CC1 (configuration not stated)	none (no result: NR5A2 inv ag, SRC1 inh, SRC3 inh, Gli-Sufu block)
